Measured values from PubChem BioAssay AID463173 (ICCB-Longwood Screening Facility, Harvard Medical School, 2010).
Out of some 52,000 compounds screened, about 4,300 (8.3%) were called active. This excerpt belongs to a sample that is enriched for actives. Unmarked numbers belong to inactive results. Cut-off read from the data, not from the text of the source: active = survival mostly below about 52% (no sharp cut-off); inactive = mostly above about 56%.

test system: DeltatarO mutant; assay: S. aureus survival, RN4220 and DeltatarO strains – OD600, teichoic acid synthesis inhibitors, primary screen (AID 463173); details: S. aureus RN4220 wild type/DeltatarO growth, OD600, 18 h, hits give low values, screened at 18.75 µg/mL (by protocol)

Structure (SMILES)	survival
CCc1ccccc1N(C)C(=O)c1ccc2c(=O)n3c(nc2c1)CCCCC3	81%
CCOC(=O)c1c(-c2ccccc2)csc1NC(=O)c1cc(-c2cccc(Cl)c2)on1	59%
CC(C)(C)C1CCc2oc3ccc(NS(=O)(=O)c4ccc(C(=O)O)cc4)cc3c2C1 (stereo not given)	16% (active)
Cc1ccc(C2C=C(c3ccc(Cl)cc3)Nc3nc(NS(=O)(=O)c4ccccc4)nn32)cc1 (stereo not given)	62%
Cc1ccccc1Nc1nc(N)c(C(=O)c2ccccc2Cl)s1	92%
CCOC(=O)c1ccccc1NC(=O)c1sc2ccccc2c1Cl	36% (active)
COc1cccc(-c2nnc(-c3ccccc3NC(=O)c3ccc(F)cc3F)o2)c1	78%
CCCC(=O)Oc1c(Sc2ccc(C)cc2)c(C)nn1-c1ccccc1	56%
Cc1ccc(-n2ncc(C(=O)N3CCN(c4ncccn4)CC3)c2C2CCN(C(=O)OC(C)(C)C)CC2)cc1	80%
O=C(Nc1cccc(-n2cnnn2)c1)c1ccccc1	95%
CCCCc1ccc(NC(=O)CSc2nc3ccccc3nc2N2CCCCC2)cc1	30% (active)
Cc1ccc(C)c(-c2[nH]c3c(c2-c2c(-n4cccc4)n(C)c(=O)[nH]c2=O)c(=O)[nH]c(=O)n3C)c1	59% (active)
Cc1ccccc1-c1nc(CS(=O)(=O)CC(=O)Nc2c(C)cccc2C)c(C)o1	92%
CCOc1ccc(C(=O)NCc2nc(-c3ccc(Cl)cc3)no2)cc1OCC	49%
COc1ccc(-c2cc(C(=O)N3CCN(c4ccc(F)cc4)CC3)no2)cc1OC	57%
O=c1c2c3c(sc2nnn1CCCCOc1ccc(Cl)cc1)CCCC3	108%
O=C(/C(=C\c1ccc(F)cc1)n1ccccc1=O)N1CCCC1	102%
CCCCN1CC(c2nc3ccccc3n2CCCCOc2ccc(C)c(C)c2)CC1=O (stereo not given)	20% (active)
COc1ccc(S(=O)(=O)N2CCN(S(=O)(=O)c3ccccc3)CC2)cc1	87%
Cc1cn2c(=O)cc(COC(=O)c3ccc(NC(=O)c4ccc(C(C)(C)C)cc4)cc3)nc2s1	20% (active)

Structure (SMILES)	survival
CCOC(=O)c1ccc(N2C(=O)c3n[nH]c(C)c3C2c2cccc(Br)c2)cc1 (stereo not given)	8% (active)
COc1ccccc1CCNC(=O)C(C)Sc1nc(-c2ccccc2)cc(C(F)(F)F)n1 (stereo not given)	65%
COC(=O)c1cc2oc(C)cc2n1CC(=O)Nc1cc(Cl)ccc1OC	77%
CCC(=O)N1CCN(C(=O)CC)C1c1ccccc1	93%
O=C(c1cc2c(s1)-c1ccccc1OC2)N1CCN(c2ccccc2F)CC1	41% (active)
COc1cc(Nc2nc(SCc3cccc(Cl)c3)nc3ccccc23)cc(OC)c1	37% (active)
CCOc1nc(-c2ccc(C)cc2)ccc1-c1noc(-c2ccccc2F)n1	54%
CC1CCCCN1C(=O)c1cc(-c2ccccc2)on1 (stereo not given)	88%
CN=CC1=C(O)C(C(=O)OC)C(C)(C)CC1=O (stereo not given)	74%
O=S(=O)(Nc1ccc(-c2ccc(N3CCCC3)nn2)cc1)c1ccc(OC(F)(F)F)cc1	-4% (active)
Cc1ccc(CNC(=O)C2CCCN(c3nn4cc(-c5ccc(C)cc5)nc4s3)C2)cc1 (stereo not given)	93%
O=C(Oc1ccc(Cl)cc1)c1cc(-c2ccc3c(c2)OCCO3)on1	116%
COc1ccc2c(=O)c(NC(=O)Nc3ccc(F)cc3F)c[nH]c2c1	92%
COc1ccc(C(=O)Nc2ccc(NC(=O)c3ccco3)cc2)cc1OC	71%
COc1cc2nc(NCC(C)c3ccccc3)n3nc(-c4ccccc4)nc3c2cc1OC (stereo not given)	61%
CCN(C(=O)CSc1nc2ccccc2n1CC(=O)Nc1ccc(F)cc1F)c1ccccc1	77%
Cc1ccc(Cl)cc1N(C)C(=O)c1cc2c(Cl)nc3ccccc3c2s1	54%
CCOC(=O)c1ccc(Nc2c(-c3ccc(O)cc3)nc3nc[nH]n23)cc1	91%
Cc1ccc(OCC(=O)Nc2nonc2-c2ccc(Br)cc2)cc1	75%
Cc1cc(C)n(-c2nc3ccccc3nc2Nc2ccc(Cl)cc2Cl)n1	75%

Structure (SMILES)	survival
CN(C)c1ccc(C(CNS(=O)(=O)c2ccc(F)cc2)N2CCCC2)cc1 (stereo not given)	106%
O=C(Nc1ccc(Cl)cc1-c1nc2ccccc2s1)c1ccco1	74%
CC(C)NC(=O)CSc1nc2ccccc2n1CC(=O)NC(C)C	96%
CCNC(=O)c1c(NC(=O)c2nc(S(=O)(=O)CC)ncc2Cl)sc2c1CCCC2	34% (active)
CCOCCCn1c(SCC(=O)Nc2ccccc2CC)nc2ccccc2c1=O	80%
COc1ccc(CCNC(=O)c2ccc3c(c2)N(Cc2ccc(F)cc2)C(=O)CS3)cc1OC	117%
CCOc1ccc(NC(=O)c2c(NC(=O)c3ccco3)sc3c2CCC(C(C)(C)C)C3)cc1 (stereo not given)	68%
Cc1cc(C)c(NC(=O)CN(C)S(=O)(=O)c2ccc3c(c2)c(=O)n(C)c(=O)n3C)c(C)c1	81%
O=C(CSc1c2c(nc3ccc(Cl)cc13)CCCC2)N1CCCCC1	22% (active)
CN(C)CCCNc1cc(N2CCN(C3CCCCC3)CC2)c2noc3c2c1C(=O)c1ccccc1-3	51%
COc1ccc(CCN2C(=O)CN(C3CCCCCC3)C(=O)C2c2ccc(C)cc2)cc1OC (stereo not given)	92%
Cc1c(Cl)ccc2sc(NC(=O)c3ccc(S(=O)(=O)N4CCCc5ccccc54)cc3)nc12	55%
CC(C)Nc1c(-c2ccccc2)nc2ccccn12	105%
Cc1ccc2oc(=O)c3cnn(CC(=O)N4CCN(c5cccc(C(F)(F)F)c5)CC4)c3c2c1	87%
CCOc1ccc(NC(=O)c2c(NCc3cccs3)sc3c2CCC(C)C3)cc1 (stereo not given)	129%
Cc1ccc(S(=O)(=O)N2CCc3cc(C(=O)Nc4ccc(C(F)(F)F)cc4)ccc32)cc1	63%
Cc1ccccc1S(=O)Cc1ccc(C(=O)N2CCN(c3cccc(C)c3C)CC2)o1 (stereo not given)	61%
Cc1ccc(S(=O)(=O)Nc2cc(Cl)c3oc4c(c3c2)CCCC4)cc1	117%
CCCCN(CC)CCNC(=O)c1c(C)oc2ncnc(N3CCOCC3)c12	87%
COc1ccc(-n2nc(C(=O)NCCc3ccc(OC)c(OC)c3)c3c4ccccc4n(C)c3c2=O)cc1Cl	95%
